# Tested on: Plasmodium falciparum NF54
# Test: growth inhibition relative to untreated control; higher = more inhibition
# Settings: 72 h
# Summary of the method: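 Ring-stage P. falciparum NF54 parasites at 1% hematocrit and 1% parasitemia were dispensed at 100 μL/well into dark 96-well half-area plates and given a single dose of test compound at 5 μM or 1 μM for 72 h at 37 °C. Incubation took place in minimal RPMI, either alone or supplemented with the chorismate end-products folate (2.2 μM), pABA (7.3 μM), pHBA (7.3 μM), tyrosine (111 μM), phenylalanine (90 μM) and tryptophan. Growth inhibition was determined with SYBR Green relative to untreated wells, using uninfected erythrocytes for background.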
# [1] = 1 µM, MM + chorismate end-products (CM screening medium)
# [2] = 5 µM, MM + chorismate end-products (CM screening medium)
Structure (SMILES),growth inhibition [1] [%],"growth inhibition (1 µM, minimal medium (MM)) [%]",growth inhibition [2] [%],"growth inhibition (5 µM, minimal medium (MM)) [%]"
O=C1COCc2ccc(Br)cc2N1Cc1ccc(C(F)(F)F)cc1,56,96.7,> 100,85.1
Clc1ccc(CN2CCN(C3=NCCN3)CC2)cc1Cl,< 0,< 0,48.8,10
COc1ccc(CN2CCOc3ccc(C(C)(O)CN(C)C)cc3C2)cc1C (stereo unspecified),78.6,75,66.7,21.7
NS(=O)(=O)c1cncc(-c2ccc3nccc(-c4cn[nH]c4)c3n2)c1,83.8,> 100,92.8,94.8

# Source: the supplement of paper PMC6763611
